The source of these data is PubChem BioAssay (EPA / NIEHS).

The source made the active and inactive calls. How the source made its calls: active means hit-call score of the fitted dose curve at least 0.9, where 1 is the maximum; inactive means score below 0.9.

Cytochrome P450 3A4 (Homo sapiens), sequence (P08684 whole entry, looked up): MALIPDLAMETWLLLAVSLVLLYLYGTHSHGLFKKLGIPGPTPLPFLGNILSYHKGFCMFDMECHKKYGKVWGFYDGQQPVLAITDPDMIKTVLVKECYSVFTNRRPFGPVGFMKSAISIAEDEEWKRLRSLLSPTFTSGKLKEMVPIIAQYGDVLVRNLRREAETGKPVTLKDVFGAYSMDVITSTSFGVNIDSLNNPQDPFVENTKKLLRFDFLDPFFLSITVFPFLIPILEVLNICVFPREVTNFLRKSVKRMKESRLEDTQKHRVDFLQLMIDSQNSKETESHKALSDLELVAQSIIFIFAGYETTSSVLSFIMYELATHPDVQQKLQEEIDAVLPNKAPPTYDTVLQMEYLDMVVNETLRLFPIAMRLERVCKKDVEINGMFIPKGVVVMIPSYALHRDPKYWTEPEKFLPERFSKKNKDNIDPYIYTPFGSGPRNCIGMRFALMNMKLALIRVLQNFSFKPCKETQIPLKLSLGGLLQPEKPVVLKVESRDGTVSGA

Read-out in the first experiment: CYP4A11 (gene 1579)
Put plainly: LTEA_HepaRG_CYP4A11: Life Technologies and Expression Analysis (LTEA) Assay for CYP4A11 using HepaRG (AID 2283486). Particulars: mRNA level, 48 h; actives raise or lower the signal. The method in brief: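 CYP4A11 transcript levels were quantified by TaqMan qRT-PCR after HepaRG human liver cells were treated for 48 hours with test chemicals (top 100 uM, half-log dilutions, 0.5% DMSO). Gain or loss of signal was fitted relative to DMSO.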
Usually AC50 stands for the concentration at which the activity in the assay is half-maximal. For `CC(C)(O)C(=O)Nc1ccc([N+](=O)[O-])c(C(F)(F)F)c1`, the concentration at half-maximal activity (AC50) is 42 µM (active).

`CN(C)CCO`: the molecule was called inactive.

As to `Cc1ccccc1CO[C@@H]1C[C@@]2(C(C)C)CC[C@]1(C)O2`, the call was inactive.

For the molecule `Cc1cc(-c2ccc(N)c(C)c2)ccc1N`, the molecule was called inactive.

For `c1cc2ccc3cccc4ccc(c1)c2c34`, the molecule was classed as inactive.

In the case of `Oc1c(Cl)c(Cl)c(Cl)c(Cl)c1Cl`, the AC50 is 4.37 µM (active).

Regarding `Clc1ccc(C(c2ccccc2Cl)C(Cl)(Cl)Cl)cc1` (centres undefined), the AC50 is 40.7 µM (active).

Regarding `O=S(=O)(O)C(F)(F)C(F)(F)C(F)(F)C(F)(F)F`, the molecule was classed as inactive.

With `Nc1ccc(-c2ccc(N)cc2)cc1`, the AC50 was 33.1 µM (active).

Turning to `C=CC(N)=O`, the outcome was inactive.

Take `O=C(O)C(F)(F)C(F)(F)C(F)(F)C(F)(F)C(F)(F)C(F)(F)C(F)(F)C(F)(F)F`: the AC50 is 89.5 µM (active).

Regarding `CCCCCCCCCc1ccc(O)cc1`, the concentration at half-maximal activity (AC50) was 33.5 µM (active).

With `CO/C=C(/C(=O)OC)c1ccccc1COc1cccc(C(F)(F)F)n1`, the AC50 is 3.9 µM (active).

In the case of `ClC1=C(Cl)[C@]2(Cl)[C@@H]3[C@@H]4C[C@@H]([C@H]5O[C@@H]45)[C@@H]3[C@@]1(Cl)C2(Cl)Cl`, the concentration at half-maximal activity (AC50) was 31.5 µM (active).

With `Oc1ccc(Cl)cc1Cl`, the outcome was inactive.

As for `C=CC(=O)NCNC(=O)C=C`, the call was inactive.

`O=C(NC(=O)c1c(F)cccc1F)Nc1cc(Cl)c(OC(F)(F)C(F)F)c(Cl)c1`: the call was inactive.

For the molecule `O=C(NC(=O)c1cc(F)c(F)cc1Cl)Nc1cc(F)ccc1N1CCC(C(=O)O)CC1`, the AC50 is 6.34 µM (active).

Consider `ClC(Cl)=C(c1ccc(Cl)cc1)c1ccc(Cl)cc1`, for which the molecule was called inactive.

For the molecule `COS(=O)(=O)OC`, the molecule was classed as inactive.

For the molecule `N#Cc1ccc(N(CC(N)=O)CC(F)(F)F)cc1C(F)(F)F`, the molecule was called inactive.

Take `CCC(=O)O[C@H]1CC[C@H]2[C@@H]3CCC4=CC(=O)CC[C@]4(C)[C@H]3CC[C@]12C`: the AC50 is 1.16 µM (active).

For `CCCCCCCCOC(=O)c1ccccc1C(=O)OCCCCCCCC`, the call was inactive.

Read-out in another experiment: Cytochrome P450 3A4 (Homo sapiens) (UniProt P08684)
Put plainly: LTEA_HepaRG_CYP3A4: Life Technologies and Expression Analysis (LTEA) Assay for CYP3A4 using HepaRG (AID 2283487). Particulars: mRNA level, 48 h; actives raise or lower the signal. The method in brief: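 HepaRG, 48 h exposure, 8-pt CRC from 100 uM (half-log), 0.5% DMSO, duplicates; serum-free induction medium. Readout: CYP3A4 mRNA, qRT-PCR, ACTB/GAPDH/POLR2A normalization. Bidirectional fit vs DMSO.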
With `CCC(C)(CC)c1cc(NC(=O)c2c(OC)cccc2OC)on1`, the concentration at half-maximal activity (AC50) was 0.541 µM (active).

For the molecule `Cc1ccccc1O`, the molecule was classed as inactive.

In the case of `O=NN(c1ccccc1)c1ccccc1`, the result was inactive.

On to `NS(=O)(=O)C(F)(F)C(F)(F)C(F)(F)C(F)(F)C(F)(F)C(F)(F)C(F)(F)C(F)(F)F`, for which the AC50 was 10.7 µM (active).

Turning to `Nc1ccc(-c2ccc(N)cc2)cc1`, the outcome was inactive.

Take `CCOCCOC(C)=O`: the call was inactive.

With `CO/C=C(/C(=O)OC)c1ccccc1COc1cccc(C(F)(F)F)n1`, the AC50 was 8.05 µM (active).

Turning to `Cc1ccccc1[N+](=O)[O-]`, the result was inactive.

Regarding `Oc1ccc(Cl)cc1Cl`, the molecule was called inactive.

Consider `Clc1ccc(C(Cl)(Cl)Cl)cc1`, for which the outcome was inactive.

Consider `C1CC2OC2CC1C1CO1` (centres undefined), for which the result was inactive.

Regarding `O=C(NC(=O)c1c(F)cccc1F)Nc1cc(Cl)c(OC(F)(F)C(F)F)c(Cl)c1`, the call was inactive.

Consider `CCC(C)(c1ccc(O)cc1)c1ccc(O)cc1`, for which the molecule was called inactive.

Regarding `CCCCCCCCOC(=O)c1ccccc1C(=O)OCCCCCCCC`, the molecule was called inactive.

Read-out in a further experiment: DNA damage-inducible transcript 3 (DDIT3), DDIT3 (gene 1649)
Put plainly: LTEA_HepaRG_DDIT3: Life Technologies and Expression Analysis (LTEA) Assay for DNA damage-inducible transcript 3 (DDIT3) using HepaRG (AID 2283488). Particulars: mRNA level, 48 h; actives raise or lower the signal. The procedure, abridged: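 HepaRG cells, 48 h after plating, exposed 48 h in serum-free induction medium to 8 half-log concentrations up to 100 uM in 0.5% DMSO, in duplicate. DDIT3 mRNA measured by TaqMan qRT-PCR, normalized to ACTB, GAPDH and POLR2A. Fitted bidirectionally against DMSO.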
`CCC(C)(CC)c1cc(NC(=O)c2c(OC)cccc2OC)on1`: the half-maximal activity concentration (AC50) is 83.3 µM (active).

For `CN(C)CCO`, the call was inactive.

Turning to `O=NN(c1ccccc1)c1ccccc1`, the outcome was inactive.

With `Clc1ccc(C(c2ccccc2Cl)C(Cl)(Cl)Cl)cc1` (centres undefined), the AC50 was 74.6 µM (active).

As to `C=CC(N)=O`, the outcome was inactive.

For `CCOCCOC(C)=O`, the call was inactive.

With `ClC1=C(Cl)[C@]2(Cl)[C@@H]3[C@@H]4C[C@@H]([C@H]5O[C@@H]45)[C@@H]3[C@@]1(Cl)C2(Cl)Cl`, the half-maximal activity concentration (AC50) is 62.8 µM (active).

For `Clc1ccc(C(Cl)(Cl)Cl)cc1`, the outcome was inactive.

As to `C1CC2OC2CC1C1CO1` (centres undefined), the outcome was inactive.

With `ClC(Cl)=C(c1ccc(Cl)cc1)c1ccc(Cl)cc1`, the outcome was inactive.

Take `N#Cc1ccc(N(CC(N)=O)CC(F)(F)F)cc1C(F)(F)F`: the outcome was inactive.

Turning to `CCCCCCCCOC(=O)c1ccccc1C(=O)OCCCCCCCC`, the molecule was called inactive.

Read-out in a further experiment: Pro-epidermal growth factor (Homo sapiens) (UniProt P01133)
Put plainly: LTEA_HepaRG_EGF: Life Technologies and Expression Analysis (LTEA) Assay for Epidermal growth factor (EGF) using HepaRG (AID 2283489). To be noted: mRNA level, 48 h; actives raise or lower the signal. The method in brief:
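qRT-PCR readout of EGF transcript after 48 h chemical exposure of HepaRG cells; eight concentrations from 100 uM down in half-log steps, duplicate wells, 0.5% DMSO vehicle. Bidirectional curve fitting against DMSO baseline.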
Regarding `CCC(C)(CC)c1cc(NC(=O)c2c(OC)cccc2OC)on1`, the call was inactive.

`Cc1ccccc1O`: the call was inactive.

For the molecule `CN(C)CCO`, the outcome was inactive.

As to `Cc1cc(-c2ccc(N)c(C)c2)ccc1N`, the molecule was classed as inactive.

As for `c1cc2ccc3cccc4ccc(c1)c2c34`, the result was inactive.

Regarding `Clc1ccc(C(c2ccccc2Cl)C(Cl)(Cl)Cl)cc1` (centres undefined), the result was inactive.

`NS(=O)(=O)C(F)(F)C(F)(F)C(F)(F)C(F)(F)C(F)(F)C(F)(F)C(F)(F)C(F)(F)F`: the AC50 was 8.93 µM (active).

With `CCOCCOC(C)=O`, the result was inactive.

On to `CCCCCCCCCc1ccc(O)cc1`, for which the outcome was inactive.

Turning to `CO/C=C(/C(=O)OC)c1ccccc1COc1cccc(C(F)(F)F)n1`, the AC50 is 50 µM (active).

As to `Cc1ccccc1[N+](=O)[O-]`, the result was inactive.

As for `CCC(C)(c1ccc(O)cc1)c1ccc(O)cc1`, the molecule was classed as inactive.

Read-out in a further experiment: Early growth response protein 1 (EGR1) transcription factor, EGR1 (gene 1958)
Put plainly: LTEA_HepaRG_EGR1: Life Technologies and Expression Analysis (LTEA) Assay for Early growth response protein 1 (EGR1) transcription factor using HepaRG (AID 2283490). Particulars: mRNA level, 48 h; actives raise or lower the signal. The procedure, abridged: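 Differentiated human HepaRG cells in serum-free induction medium were exposed in duplicate for 48 h to eight concentrations (top 100 uM, half-log steps) in 0.5% DMSO. EGR1 mRNA was quantified by qRT-PCR, normalized to ACTB, GAPDH and POLR2A, and fitted bidirectionally versus DMSO.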
Turning to `CC(C)(O)C(=O)Nc1ccc([N+](=O)[O-])c(C(F)(F)F)c1`, the AC50 was 0.0388 µM (active).

On to `CCC(C)(CC)c1cc(NC(=O)c2c(OC)cccc2OC)on1`, for which the outcome was inactive.

Take `Cc1cc(-c2ccc(N)c(C)c2)ccc1N`: the molecule was classed as inactive.

For `Oc1c(Cl)c(Cl)c(Cl)c(Cl)c1Cl`, the AC50 is 8.53 µM (active).

As for `NS(=O)(=O)C(F)(F)C(F)(F)C(F)(F)C(F)(F)C(F)(F)C(F)(F)C(F)(F)C(F)(F)F`, the AC50 is 89 µM (active).

With `Nc1ccc(-c2ccc(N)cc2)cc1`, the result was inactive.

For the molecule `CCCCCCCCCc1ccc(O)cc1`, the outcome was inactive.

In the case of `Oc1ccc(Cl)cc1Cl`, the outcome was inactive.

Consider `Clc1ccc(C(Cl)(Cl)Cl)cc1`, for which the outcome was inactive.

Take `C=CC(=O)NCNC(=O)C=C`: the call was inactive.

`C1CC2OC2CC1C1CO1` (centres undefined): the call was inactive.

Take `COS(=O)(=O)OC`: the call was inactive.

Consider `N#Cc1ccc(N(CC(N)=O)CC(F)(F)F)cc1C(F)(F)F`, for which the molecule was called inactive.
